Compound activity (PubChem)
This is a sample that favours compounds with a hit; in the whole collection about 2.9% have one here.
Hsp70 act: Hsp70 transcriptional activators, primary screen, cell-based, HeLa, Hsp70 promoter luciferase, luminescence, 10 µM; HeLa Hsp70 promoter luciferase reporter; scaled: vehicle 0, proteasome-inhibitor control 100%; activation, % at 10 µM; 0.04% of 200,000 active; AID 1203, 2008;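 active means activation above the mean across all tested compounds plus 3 SD, cutoff set per campaign, cut at about 5.5% in these data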
S1P4 antag: S1P4 receptor antagonists, primary screen, cell-based. S1P4-expressing cells, antagonist mode, reporter read-out. inhibition, % at 4.98 µM. 0.26% of 220,000 active; in the data active means inhibition above about 29%
S1P4 ag: S1P4 receptor agonists, primary screen, cell-based. S1P4-expressing cell line, agonist reporter assay. activation, % at 4.98 µM. 0.35% of 220,000 active; in the data active means activation above about 11%
HSF1 inhib: HSF1 inhibitors in luciferase reporter cells, primary screen, cell-based, NIH3T3, luminescence. NIH3T3-HGL HSE-luciferase, MG132-induced, luminescence 8 h; stronger effect = lower value. 0.77% of 300,000 active. activity change, negative = inhibition, % at 7.5 µM (by protocol);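 active means more than half of replicate wells show activity change below -50%, luminescence cut by over half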;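 further: luciferase reports HSF-1 transcriptional activity via heat shock element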
HSF-1 act: HSF-1 activators, primary screen, NIH3T3-HGL cells, MG132 stress, luminescence, single point | NIH3T3-HGL HSF-1 luciferase reporter, 8 h; 100% = twice DMSO control signal | activation, % at 9 µM | 1.7% of 300,000 active;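 active means mean replicate activation of at least 50% with a set share of replicates each reaching 50%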
S1P3 antag: S1P3 receptor antagonists, primary screen, cell-based. Sphingosine 1-phosphate receptor 3 (Homo sapiens), Q99500. CHO S1P3 NFAT-BLA reporter, FRET fluorescence, antagonist mode. 0.27% of 170,000 active. inhibition, % at 4.98 µM. AID 485, 2006;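 active means inhibition above the plate cutoff, the mean inhibition of test wells on that plate plus 3 SD, cut at about 28% in these data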;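 further: cells challenged with S1P at its EC80 of 0.8 µM; blue over green emission ratio from cleaved BLA substrate after 4 h stimulation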
Target sequence (Q99500 whole entry, looked up): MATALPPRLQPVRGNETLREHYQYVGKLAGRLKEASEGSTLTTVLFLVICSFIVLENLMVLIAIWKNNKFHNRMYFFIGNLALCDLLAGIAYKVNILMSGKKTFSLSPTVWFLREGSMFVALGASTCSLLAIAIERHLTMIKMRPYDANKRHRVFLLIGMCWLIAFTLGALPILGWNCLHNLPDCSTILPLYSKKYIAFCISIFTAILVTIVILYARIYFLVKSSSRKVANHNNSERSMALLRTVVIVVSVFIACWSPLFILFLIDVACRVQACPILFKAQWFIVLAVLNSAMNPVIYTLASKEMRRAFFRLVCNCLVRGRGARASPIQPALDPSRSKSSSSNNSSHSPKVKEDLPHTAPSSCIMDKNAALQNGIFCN
S1P4 ag conf: S1P4 receptor agonists, retest, confirmation, cell-based, high throughput; shares compounds with S1P4 ag; S1P4 agonist cell-based reporter assay; activation, % at 4.98 µM; 7% of 740 active; in the data active means activation above about 12%
S1P1 ag: S1P1 receptor agonists, human, counter-screen for S1P4 agonist project, cell-based; activation, % at 4.98 µM; S1P1 agonist cell-based assay, activation; 4% of 740 active; shares compounds with S1P4 ag; in the data active means activation above about 21%
Of the large screens only hits and unclear results are named; the others gave an inactive call (follow-up assays come after a bar, where shown).

COc1ccc(/C(C)=N\O)cc1OC	none (no result: Hsp70 act)
Cc1cc(OC(=O)CNC(=O)OC(C)(C)C)c2c(C)cc(=O)oc2c1	S1P4 ag 48 | S1P4 ag conf inactive | S1P1 ag inactive
Clc1ccc(C2CC(c3cccs3)n3ncnc3N2)c(Cl)c1 (stereo unspecified)	S1P4 ag 27 | S1P4 ag conf inactive | S1P1 ag inactive
Cc1nc2ccccc2c(=O)n1Cc1ccco1	none (no result: Hsp70 act)
O=C(CCN1CCCCO1)N1CCCC(Nc2cccc(F)c2)C1 (stereo unspecified)	none (no result: Hsp70 act, S1P4 antag, S1P4 ag, S1P3 antag)
COc1cc(C(=O)NCC(=O)N/N=C/c2ccc(OC(=O)c3ccco3)cc2)cc(OC)c1OC	S1P4 ag 21 | S1P4 ag conf inactive | S1P1 ag inactive
CSc1nc2ccc(NC(=O)c3cc4ccccc4o3)cc2s1	none
N/C(=N\OC(=O)c1ccco1)c1ccc(Br)cc1	none (no result: S1P3 antag)
Cn1c(SCC(=O)O)nnc1-c1ccc2ncccc2c1	S1P4 ag 117 (no result: Hsp70 act) | S1P4 ag conf inactive | S1P1 ag inactive
COc1ccc(C2=NOC(C(=O)NC(C)(C)C)C2)cc1 (stereo unspecified)	S1P4 ag 23 | S1P4 ag conf inactive | S1P1 ag inactive
Cc1ccc(-c2cn3c(n2)SCC3)cc1	none
CC(C)Sc1nc2ccc(Br)cc2[nH]1	S1P4 ag 14 | S1P4 ag conf inactive | S1P1 ag inactive
c1ccc2c(c1)ccc1ncccc12	none
Nc1cccc(C(=O)O)c1	none
O=[N+]([O-])c1cccc(NC(=S)NCCc2ccccc2)c1	S1P4 ag 20 (no result: HSF1 inhib, HSF-1 act) | S1P4 ag conf inactive | S1P1 ag inactive
Nc1nc(NCC2CCCO2)nc(Nc2ccc(F)cc2)c1[N+](=O)[O-] (stereo unspecified)	S1P4 ag 25 | S1P4 ag conf inactive | S1P1 ag inactive
Cc1cc(C)nc(NC(=S)Nc2cccc(F)c2)c1	none (no result: Hsp70 act)
CCN(CC)c1ccc2c(C)c(Cl)c(=O)oc2c1	S1P4 ag 16 | S1P4 ag conf inactive | S1P1 ag inactive
CCOC(=O)CSc1ccc(-c2nc3ccccc3[nH]2)cn1	S1P4 ag 19 (no result: S1P3 antag) | S1P4 ag conf inactive | S1P1 ag inactive
COC(=O)C(C)(C)ONC(=O)Nc1ccccc1	S1P4 ag 194 | S1P4 ag conf inactive | S1P1 ag inactive
Cc1ccc(OCC(=O)N2c3ccccc3CC2C)c([N+](=O)[O-])n1 (stereo unspecified)	none
O=C(c1ccc(NS(=O)(=O)c2cccc3cccnc23)cc1)N1CCCCC1	S1P4 ag 23 | S1P4 ag conf inactive | S1P1 ag inactive
N#CCCN(/N=C/c1cccnc1)C1=NS(=O)(=O)c2ccccc21	S1P4 ag 47 | S1P4 ag conf inactive | S1P1 ag inactive
Cc1nn(Cc2nnc(SCC(=O)Nc3cccc(C(F)(F)F)c3)n2C)c(C)c1[N+](=O)[O-]	S1P4 ag 56 (no result: Hsp70 act) | S1P4 ag conf inactive | S1P1 ag inactive
O=C(Nc1ccc(Br)cc1)c1csc(-c2ccncc2)n1	S1P4 ag 19 | S1P4 ag conf inactive | S1P1 ag inactive
COc1ccc(S(=O)(=O)n2nc(C)cc2C)c(C)c1C	S1P4 ag 48 (no result: S1P3 antag) | S1P4 ag conf inactive | S1P1 ag inactive
Cc1ccc(NS(=O)(=O)c2cc(OCC(N)=O)c(C)cc2Cl)cc1C	none (no result: S1P3 antag)
Cc1cccc(C)c1N(Cc1ccccc1F)S(C)(=O)=O	S1P4 ag 33 | S1P4 ag conf inactive | S1P1 ag inactive
COc1ccc2[nH]c3c(=O)n4c(nc3c2c1)SCCC4	S1P4 ag 36 | S1P4 ag conf inactive | S1P1 ag inactive
